# Data published in PubChem BioAssay (Tox21).
# Unmarked numbers belong to inactive results. Results filed as inconclusive are left out. Where a call stands in place of a potency, no number is given. Active and inactive are the calls of the source. Unless noted, the call rests on the fitted dose curve; in most records, active means well fitted curve in the direction sought with a large enough effect in the repeat runs; inconclusive means weak or mixed curves; inactive means no such curve, though single readings can be large; an effect the other way counts as inactive or inconclusive.
# Tests used:
# [1] = qHTS assay to identify small molecule agonists of the estrogen receptor alpha (ER-alpha) signaling pathway in the presence of an antagonist - cell viability counter screen (AID 1259386);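 further: series mostly up to about 92 µM; cells exposed to compounds for 22 h at 37 °C before the viability read; nearly all actives have a fitted effect of over 30% in size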
# Summary of the method: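 Using estrogen-depleted VM7Luc4E2 cells, the 15-concentration compound series was applied together with 10.0nM ICI-182,780 and incubated 22hr at 37C/5% CO2. Cell viability was then scored by CellTiter-Fluor.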
# [2] = target: Progesterone receptor (Homo sapiens) (UniProt P06401); test: qHTS assay to identify small molecule agonists of the progesterone receptor (PR) signaling pathway (AID 1346784; calls by dose curve; further: nearly all actives have a fitted effect of over 30% in size; further: potency means the concentration at half of the fitted maximal effect)
# Sequence of Progesterone receptor (Homo sapiens) (P06401 whole entry, looked up): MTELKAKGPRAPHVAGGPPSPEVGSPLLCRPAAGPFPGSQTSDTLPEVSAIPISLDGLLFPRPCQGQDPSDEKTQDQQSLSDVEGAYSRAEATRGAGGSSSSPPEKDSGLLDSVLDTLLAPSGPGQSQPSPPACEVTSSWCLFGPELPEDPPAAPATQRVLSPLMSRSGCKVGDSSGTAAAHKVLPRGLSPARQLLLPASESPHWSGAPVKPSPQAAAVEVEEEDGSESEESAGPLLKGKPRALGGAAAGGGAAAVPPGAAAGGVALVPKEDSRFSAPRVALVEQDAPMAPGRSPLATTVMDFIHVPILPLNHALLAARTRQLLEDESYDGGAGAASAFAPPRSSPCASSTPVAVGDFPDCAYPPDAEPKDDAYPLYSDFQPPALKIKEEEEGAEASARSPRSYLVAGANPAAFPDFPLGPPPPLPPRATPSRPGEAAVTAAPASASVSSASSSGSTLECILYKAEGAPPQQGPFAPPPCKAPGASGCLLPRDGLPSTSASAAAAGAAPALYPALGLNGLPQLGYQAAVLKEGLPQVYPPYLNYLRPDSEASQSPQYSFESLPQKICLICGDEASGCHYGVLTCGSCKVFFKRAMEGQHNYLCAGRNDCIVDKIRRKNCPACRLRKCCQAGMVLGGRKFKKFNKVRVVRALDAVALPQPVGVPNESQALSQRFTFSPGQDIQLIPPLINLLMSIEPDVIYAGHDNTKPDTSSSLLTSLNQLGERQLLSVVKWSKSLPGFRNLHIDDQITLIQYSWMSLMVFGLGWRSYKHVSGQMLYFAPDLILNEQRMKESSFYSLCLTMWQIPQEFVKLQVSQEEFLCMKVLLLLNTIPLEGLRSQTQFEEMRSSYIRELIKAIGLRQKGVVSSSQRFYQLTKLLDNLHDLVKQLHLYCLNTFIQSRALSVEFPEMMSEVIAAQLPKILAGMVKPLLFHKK
# Summary of the method: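 HEK 293T PR-UAS-bla reporter cells, 2% charcoal-stripped FBS; 6 hr settle at 37C/5% CO2, compound (DMSO) 16 hr, LiveBLAzer B/G FRET substrate 2 hr RT, fluorescence intensity read.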
# [3] = target: Progesterone receptor (Homo sapiens) (UniProt P06401); test: qHTS assay to identify small molecule antagonists of the progesterone receptor (PR) signaling pathway (AID 1346795; active means well fitted inhibition curve with a large enough effect in the signal ratio in the repeat runs, not every such curve was filed as active; the % refers to the signal ratio; further: potency means the concentration at half of the fitted maximal effect)
# Summary of the method: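 Beta-lactamase reporter, HEK293T PR-UAS-bla line; 2% charcoal-stripped FBS; 6 hr pre-incubation, 37C/5% CO2. Compound + R5020 1 nM final, 16 hr. LiveBLAzer B/G FRET substrate, 2 hr RT; fluorescence intensity read.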
# [4] = qHTS assay to identify small molecule antagonists of the progesterone receptor (PR) signaling pathway - cell viability counter screen (AID 1346798); further: series mostly up to about 92 µM; nearly all actives have a fitted effect of over 50% in size
# Summary of the method: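 Luminescence readout (CellTiter-Glo, 30 min, RT) of viability in PR-UAS-bla HEK293T cells exposed to compound and R5020 agonist for 16 hr at 37C, 5% CO2; run in the same wells as the beta-lactamase reporter read.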
# [5] = qHTS assay to identify small molecule agonists of the progesterone receptor (PR) signaling pathway - cell viability counter screen (AID 1346799; calls by dose curve; further: nearly all actives have a fitted effect of over 45% in size)
# Summary of the method: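 HEK293T PR-UAS-bla, 3,000 cells/well, 2% charcoal-stripped FBS; 6 h settle, compound 16 h at 37C/5% CO2; LiveBLAzer 2 h RT, then CellTiter-Glo 30 min RT, luminescence read.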
# [6] = qHTS assay to identify small molecule agonists of the TGF-beta/Smad signaling pathway - cell viability counter screen (AID 1346829); further: nearly all actives have a fitted effect of over 45% in size; further: potency means the concentration at half of the fitted maximal effect; on activity change, negative = cytotoxicity: top concentration of the series differs between compounds
# Summary of the method: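 CellTiter-Glo luminescence readout; SBE-bla HEK 293T cells, overnight plating, compound 5 hr at 37 C/5% CO2, then bla substrate 2 hr RT, then CellTiter-Glo 30 min RT.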
# [7] = target: Thyrotropin-releasing hormone receptor (Homo sapiens) (UniProt P34981); test: qHTS assay to identify small molecule agonists of the thyrotropin-releasing hormone receptor (TRHR) signaling pathway (AID 1346891; calls by dose curve;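 further: HEK293 cells expressing TRHR with calcium dye readout; series mostly up to about 58 µM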)
# Sequence of Thyrotropin-releasing hormone receptor (Homo sapiens) (P34981 whole entry, looked up): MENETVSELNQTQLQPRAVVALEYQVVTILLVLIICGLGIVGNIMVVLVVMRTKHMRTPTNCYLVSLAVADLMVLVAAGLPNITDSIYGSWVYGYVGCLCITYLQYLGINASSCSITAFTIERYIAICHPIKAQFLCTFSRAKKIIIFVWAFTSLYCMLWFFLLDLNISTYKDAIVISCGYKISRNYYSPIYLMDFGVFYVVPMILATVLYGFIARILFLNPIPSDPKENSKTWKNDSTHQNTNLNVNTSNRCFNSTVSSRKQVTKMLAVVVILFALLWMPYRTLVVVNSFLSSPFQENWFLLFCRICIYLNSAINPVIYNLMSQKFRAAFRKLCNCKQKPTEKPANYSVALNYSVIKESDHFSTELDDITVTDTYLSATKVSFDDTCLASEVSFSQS
# Summary of the method: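 HEK293/TRHR cells, 1500 per well, 18 h 37 °C; Ca dye 2 h 37 °C; pin-tool compound addition (agonist mode); kinetic fluorescence 3 min, 1 s reads; 15 concentrations, triplicate.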
# [8] = qHTS assay to identify small molecule antagonists of the TGF-beta/Smad signaling pathway - cell viability counter screen (AID 1346824); further: nearly all actives have a fitted effect of over 50% in size
# Summary of the method: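 Cytotoxicity counter-screen run in the same wells as the beta-lactamase Smad reporter read: CellTiter-Glo luminescence after 30 min at room temperature. HEK 293T SBE-bla cells had 5 hr compound exposure at 37 C with TGF-beta1 (0.25 ng/mL stock).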
# [9] = qHTS assay to identify small molecule agonists of the TGF-beta/Smad signaling pathway (AID 1346859; active means well fitted activation curve with a large enough effect in the signal ratio in the repeat runs, not every such curve was filed as active; the % refers to the signal ratio; further: series mostly up to about 77 µM)
# Summary of the method: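 Read-out: fluorescence at 460 and 530 nm (405 nm excitation) after a 2 hr room-temperature incubation with beta-lactamase FRET substrate. SBE-bla HEK 293T cells had been treated with test compounds for 5 hr at 37 C.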
# [10] = target: Thyrotropin-releasing hormone receptor (Homo sapiens) (UniProt P34981); test: qHTS assay to identify small molecule antagonists of the thyrotropin-releasing hormone receptor (TRHR) signaling pathway (AID 1346877; active means well fitted inhibition curve with a large enough effect in the repeat runs, not every such curve was filed as active; further: series mostly up to about 51 µM)
# Summary of the method: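 Calcium signal in dye-loaded TRHR/HEK293 cells; compounds added 5 min before TRH (1 nM final); fluorescence monitored 3 min at 1 s steps.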
compound,measurement,setting,value
CC1CCC(C(C)CS)CC1S (stereo not given),Potency,[1],inactive
same,Potency,[2],inactive
same,Potency,[3],inactive
same,Potency,[4],inactive
same,Potency,[5],inactive
same,Potency,[6],54.9 µM (active)
same,outcome,[7],inactive
CNC1CCCN(c2c(F)cc3c(=O)c(C(=O)O)cn(C4CC4)c3c2OC)C1 (stereo not given),Potency,[1],inactive
same,Potency,[2],inactive
same,Potency,[3],inactive
same,Potency,[4],inactive
same,outcome,[8],inactive
same,Potency,[6],inactive
same,Potency,[9],inactive
O=C(c1ccccc1)c1ccc(O)cc1,Potency,[1],inactive
same,Potency,[2],inactive
same,Potency,[3],43.8 µM (active)
same,Potency,[4],inactive
same,outcome,[8],inactive
same,Potency,[6],inactive
same,Potency,[9],inactive
same,outcome,[10],inactive
same,outcome,[7],inactive
CCC(Cl)CC(Cl)C(Cl)C(Cl)C(Cl)C(C)Cl (stereo not given),"activity change, negative = cytotoxicity",[1],5.27% [at 19 µM]
same,activation,[2],-2.07% [at 19 µM]
same,"activity change, negative = inhibition",[3],-4% [at 18.9 µM]
same,"activity change, negative = cytotoxicity",[4],-5.89% [at 18.9 µM]
same,"activity change, negative = cytotoxicity",[5],9.92% [at 19 µM]
same,"viability change, negative = cytotoxic",[8],-12.4% [at 15.8 µM]
same,"activity change, negative = cytotoxicity",[6],0% [at 15.8 µM]
same,"activity, negative = inhibition",[10],0.125% [at 10.5 µM]
same,activation,[7],0.352% [at 11.8 µM]
CCCCCCCCCCCCCCN(C)C,"activity change, negative = cytotoxicity",[1],-8.37% [at 19 µM]
same,Potency,[2],0.738 µM (active)
same,"activity change, negative = inhibition",[3],5.91% [at 18.9 µM]
same,"activity change, negative = cytotoxicity",[4],2.26% [at 18.9 µM]
same,"viability change, negative = cytotoxic",[8],-8.55% [at 15.8 µM]
same,"activity change, negative = cytotoxicity",[6],4.77% [at 15.8 µM]
same,activation,[9],-0.505% [at 15.8 µM]
same,"activity, negative = inhibition",[10],0.781% [at 10.5 µM]
same,activation,[7],1.06% [at 11.8 µM]
CC(C)c1ccc(C(=O)N=C(N)N)cc1S(C)(=O)=O,Potency,[1],inactive
same,Potency,[2],inactive
same,Potency,[3],inactive
same,Potency,[4],inactive
same,outcome,[8],inactive
same,Potency,[6],inactive
same,Potency,[9],inactive
O=C(Oc1ccccc1)c1ccc2ccccc2c1O,Potency,[1],inactive
same,Potency,[2],inactive
same,Potency,[3],30.6 µM (active)
same,Potency,[4],inactive
same,outcome,[8],inactive
same,Potency,[6],inactive
same,Potency,[9],inactive
same,outcome,[10],inactive
same,outcome,[7],inactive
Cc1cccc2sc(N)nc12,Potency,[1],inactive
same,Potency,[2],inactive
same,Potency,[3],inactive
same,Potency,[4],inactive
same,outcome,[8],inactive
same,Potency,[6],inactive
same,Potency,[9],inactive
same,outcome,[10],inactive
same,outcome,[7],inactive
CCCCOCCOC(=O)c1cccnc1,Potency,[1],inactive
same,Potency,[2],inactive
same,Potency,[3],inactive
same,Potency,[4],inactive
same,outcome,[8],inactive
same,Potency,[6],inactive
same,Potency,[9],inactive
same,outcome,[10],inactive
same,outcome,[7],inactive
